Assay outcomes from PubChem BioAssay.
NS1 function inh = influenza NS1 inhibition | Potency, µM (series often up to 46.1 µM) | hit rate 0.4% among 270,000; calls by dose curve; note: actives are rising curves; nearly all actives have a fitted effect of over 50% in size
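Read-out: OD600 growth recovery of NS1-expressing budding yeast. Cells grown overnight at 30C in -URA glucose medium, washed, resuspended and diluted 1:100 in 2% galactose assay medium, pH 6.0. Same strain lacking NS1 served as positive control.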
Pf growth 96h = inhibits malaria parasite growth, 96 h; AID 504834; Potency, µM (doses to about 28.7 µM), usual class: inhibitors; P. falciparum luciferase reporter growth, 96 h; hit rate 6.9% among 320,000
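Erythrocytes infected with luciferase-expressing P. falciparum were dispensed at 2% hematocrit and 0.05% parasitemia (final), then incubated with compounds 96 hours at 37 C in 5% CO2. Luminescence after detection reagent addition reported growth.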
Sm TGR inh = S. mansoni TGR enzyme inhibition | Potency, µM (doses to about 114 µM), usual class: inhibitors | hit rate 3% among 360,000 | purified TGR, DTNB reduction, TNB absorbance 405 nm; note: nearly all actives have a fitted effect of over 60% in size
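TGR 20 nM + NADPH 100 uM (dispensed conc.), cpd preinc 15 min RT; start with NADPH (500 uM addition) then DTNB (15 mM addition). Kinetic TNB absorbance, 405 nm filter. Four-parameter Hill fit across titration.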
Pf growth 48h = inhibits P. falciparum growth in the first generation, 48 h; hit rate 5.9% among 310,000; Potency, µM (titrated, usually from 28.7 µM), usual class: inhibitors; AID 504832; P. falciparum luciferase growth in erythrocytes, 48 h
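Luciferase-expressing P. falciparum in infected erythrocytes (2% hematocrit, 0.1% parasitemia final) in RPMI 1640/0.5% Albumax were exposed to compound for 48 hours at 37 C, 5% CO2; growth read as luminescence.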
CHX counter = counter-screen for Shiga toxin inhibitors: cycloheximide protein synthesis inhibition; max response, %; hit rate 12% among 300,000; cell reporter, cycloheximide protein synthesis inhibition counterscreen; in the data active = max response mostly above about 13%, no sharp cut-off; inactive = mostly below about 14%; note: read at 38.3 µM for the half of the compounds with a filed dose
Shiga toxin inh = inhibitors of Shiga toxin in Vero cells | Vero cells, Shiga toxin protein synthesis inhibition reporter | inhibition, % at 38.7 µM | hit rate 9.2% among 290,000; in the data active = inhibition mostly above about 28%, no sharp cut-off; inactive = mostly below about 43%
Of the large screens only hits and unclear results are named; the others gave an inactive call. Rows were chosen to be rich in hits. Some 21% of all compounds tested hit in one or more screens of this group. Unless noted, calls come from the whole dose curve; as a rule, active = well fitted curve in the direction sought with a large enough effect; inconclusive = small, poorly fitted or top-dose-only effect, or another doubt; inactive = no such curve, though single readings can be large; an effect the other way counts as inactive or inconclusive.

COC(=O)c1ccc(C(=O)NN)cc1	none
CCOc1ccccc1NC(=O)NCc1ccc2c(c1)OCO2	Pf growth 96h inconclusive
COc1ccccc1N1CCN(Cc2cccc(OC)c2O)CC1	Pf growth 96h inconclusive, Pf growth 48h 7.4µM
CN(C)c1ccc(C2/C(=C(/O)c3ccc(Br)cc3)C(=O)C(=O)N2C)cc1 (stereo not drawn)	Pf growth 96h 5.9µM (no result: Pf growth 48h)
CCC(=O)OCC(=O)[C@@]1(OC(=O)CC)[C@@H](C)C[C@H]2[C@@H]3CCC4=CC(=O)C=C[C@]4(C)[C@@]3(Cl)[C@@H](O)C[C@@]21C	Pf growth 96h inconclusive, Pf growth 48h inconclusive (no result: NS1 function inh, CHX counter, Shiga toxin inh)
COc1ccc(N2CC(C(=O)OCC(=O)Nc3cccc(C)c3C)CC2=O)cc1 (stereo not drawn)	none
COc1ccccc1CNC(=O)CCCCn1c(=O)c2ccccc2n(Cc2c(C)cc(C)cc2C)c1=O	none (no result: NS1 function inh, Pf growth 96h, Pf growth 48h, CHX counter, Shiga toxin inh)
Cc1occc1C(=O)NNC(=O)C1CCCCC1	Pf growth 96h inconclusive
CC(C)Oc1ccc(S(=O)(=O)N2CCCCC2)cc1NC(=O)C1CSC2(C)CCC(=O)N12 (stereo not drawn)	Pf growth 96h inconclusive, Pf growth 48h 11.7µM (no result: NS1 function inh, CHX counter, Shiga toxin inh)
COc1ccc(NC(=O)C2CCCN(S(=O)(=O)c3ccccc3)C2)c(OC)c1 (stereo not drawn)	Pf growth 96h inconclusive
CCN(C(=O)CN1CCC(C)CC1)c1c(N)n(Cc2ccccc2)c(=O)[nH]c1=O	none (no result: NS1 function inh, CHX counter, Shiga toxin inh)
Cc1ccc(-n2ncc3c2CC(C)(C)CC3NC(=O)c2ccncc2)cc1 (stereo not drawn)	Pf growth 96h inconclusive
CCNC(=S)N1CCCC(c2nc3ccc(C)cc3[nH]2)C1 (stereo not drawn)	none
COc1nccnc1NS(=O)(=O)c1ccc(NC(=S)NC(=O)c2cccc(F)c2)cc1	Sm TGR inh 45µM
O=C(CCNS(=O)(=O)c1cccc2nsnc12)NCc1ccccc1Cl	none (no result: NS1 function inh)
COCCn1nnnc1C(C(C)C)N(Cc1cccnc1)Cc1cc2cc(OC)ccc2[nH]c1=O (stereo not drawn)	Pf growth 48h inconclusive
O=C(Nc1cc(C(F)(F)F)ccc1N1CCOCC1)C1=NN(c2ccccc2)C(=O)CC1	Pf growth 96h inconclusive, Pf growth 48h inconclusive
CCOc1ccc(C=Nc2cccc3ncccc23)cc1	none (no result: NS1 function inh)
NNc1nc2sc3c(c2c(=O)n1-c1ccccc1)CCCC3	NS1 function inh inconclusive, CHX counter 23
Cc1cc(SCc2ccc(Cl)c(Cl)c2)nc(=O)[nH]1	Pf growth 96h inconclusive, CHX counter 27.7
CCOc1ccc(S(=O)(=O)N2CCOCC2)cc1NC(=O)CN1C(=O)NC2(CCCC2)C1=O	none (no result: NS1 function inh, CHX counter, Shiga toxin inh)
Cc1ccc(C(C(=O)NC2CCCC2)N(Cc2ccc3c(c2)OCO3)C(=O)c2snc(C(N)=O)c2N)cc1 (stereo not drawn)	Pf growth 96h 8.3µM, Pf growth 48h 7.4µM
COc1ccc(N2CC(C(=O)N[C@@H](CC(C)C)C(=O)NC3CCCCC3)CC2=O)cc1 (stereo partly drawn)	Pf growth 96h 14.7µM, Pf growth 48h inconclusive
O=C(N/N=C/c1ccccn1)c1cc(-c2ccc(Cl)s2)[nH]n1	Pf growth 96h inconclusive
CC(NC(=O)c1ccc(Br)o1)C1CC2CCC1C2 (stereo not drawn)	Pf growth 96h 1.04µM
CCOc1ccc(N2CC(C(=O)Nc3ccc(S(=O)(=O)NCC4CCCO4)cc3)CC2=O)cc1 (stereo not drawn)	Pf growth 96h inconclusive
COc1ccc(-c2nn(-c3ccccc3)cc2/C=N/NC(=O)c2ccc(Br)o2)cc1	Pf growth 96h inconclusive, Pf growth 48h inconclusive
Cc1cc(C)cc(NC(=O)C2C3C=CC4(O3)C2C(=O)N(CCCN2CCCCC2)C4C(=O)NC2CCCCC2)c1 (stereo not drawn)	Pf growth 48h inconclusive
N#CC1=C2SCN(c3ccccc3)CN2C(=O)CC1c1c(Cl)cccc1Cl (stereo not drawn)	NS1 function inh 11µM (no result: Pf growth 48h)
COc1ccccc1OCC(=O)N(Cc1nc(-c2ccccc2)no1)C(C)C	none
OCCN1CCN(C(c2cccs2)c2ccc3cccnc3c2O)CC1 (stereo not drawn)	Sm TGR inh 0.316µM, Pf growth 48h 2.08µM
O=C(NCc1ccccn1)Nc1cccc(Cl)c1Cl	CHX counter 59.2
COC(=O)c1ccc(C(=O)Nc2ccc(C(C)C)cc2N)cc1	CHX counter 32, Shiga toxin inh 70 (no result: NS1 function inh)
COCCn1nnnc1CN1CCN(C(=O)c2ccco2)CC1	none
Clc1ccc2c(N/N=C/c3ccc(Br)cc3)ccnc2c1	Pf growth 96h 1.5µM, Pf growth 48h 0.33µM
COc1ccc(C(C(=O)NC2CCCC2)N(Cc2cccnc2)C(=O)c2snc(C(N)=O)c2N)cc1 (stereo not drawn)	Pf growth 96h 13.1µM, Pf growth 48h 11.7µM
Cc1cccc(NC(=O)C2C3CCCCC32)c1 (stereo not drawn)	Pf growth 96h 0.19µM, CHX counter 32, Shiga toxin inh 25
Cc1ccc(-c2nnc(Nc3ccc(CC(N)=O)cc3)c3ccccc23)cc1S(=O)(=O)NCC1CCCO1 (stereo not drawn)	Pf growth 96h inconclusive, Pf growth 48h 0.83µM
CCC(C(=O)Nc1cccnc1)n1c(=O)[nH]c2ccccc2c1=O (stereo not drawn)	Pf growth 96h inconclusive, Pf growth 48h inconclusive
COc1ccc(Cl)cc1NC(=O)C(C)OC(=O)c1ccc(NS(=O)(=O)c2ccc3[nH]c(=O)[nH]c3c2)cc1 (stereo not drawn)	NS1 function inh inconclusive, Pf growth 96h inconclusive
C/C(=N\NC(=O)c1cccc(Br)c1)c1cccnc1	CHX counter 23.5, Shiga toxin inh 50.6
O=C1N=c2ccc(Br)cc2=C1c1sc(=S)n(NS(=O)(=O)c2ccccc2)c1O	Sm TGR inh 11µM
Oc1ccc(-c2csc(Nc3ncccn3)n2)cc1O	Sm TGR inh inconclusive, CHX counter 33, Shiga toxin inh 103 (no result: NS1 function inh)
O=C(OCC1CC(c2ccccn2)=NO1)c1ccc(Br)cc1 (stereo not drawn)	CHX counter 56
CCOc1ccc(NC(=O)C2=C(C)C(=O)OC23CCC(C)CC3)cc1 (stereo not drawn)	none (no result: Pf growth 48h)
O=C1CCc2cc(S(=O)(=O)Nc3ccccc3F)ccc2N1	none (no result: NS1 function inh, CHX counter, Shiga toxin inh)
COc1cccc(CN2C(=O)CN(C3CCCCC3)C(=O)C2c2ccc(OC)c(OC)c2)c1 (stereo not drawn)	none (no result: NS1 function inh, Pf growth 96h, Pf growth 48h, CHX counter, Shiga toxin inh)
N/C(=N\NC(=O)c1ccc(Cl)cc1)c1cnccn1	Pf growth 96h inconclusive, Pf growth 48h inconclusive, CHX counter 33, Shiga toxin inh 48
CCN(CC)S(=O)(=O)c1ccc(C(=O)N2CCN(CCN3C(=O)c4cccc5cccc(c45)C3=O)CC2)cc1	Pf growth 96h 2.9µM, Pf growth 48h inconclusive (no result: NS1 function inh)
N#Cc1c(-n2ncnc2-c2ccc(Br)cc2)sc2c1CCCCC2	none (no result: NS1 function inh, Pf growth 96h, Pf growth 48h, CHX counter, Shiga toxin inh)
CCN1/C(=C/c2cc[n+](C)cc2)C=Cc2cc(C)ccc21	Pf growth 48h 0.738µM
O=C(NCCc1ccccc1)C(=O)N/N=C/c1ccc2c(c1)OCO2	none
CCN(CC)c1ccc(C(=O)OCC(=O)NC2CCCCC2C)cc1 (stereo not drawn)	none (no result: Pf growth 48h)
